LDHA block = blocks human lactate dehydrogenase A | purified LDHA, NADH/diaphorase-resazurin fluorescence; hits give low values | P00338 | activity change, % (values are at about 110 or 230 µM) | AID 1347041 | 0.15% of 480,000 active; in the data active means activity change below about -30%; inconclusive means mostly about -25% to -30%
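Remaining NADH was detected by diaphorase (0.133 mg/mL) converting 37 µM resazurin to fluorescent resorufin, read at 0 and 20 minutes. The preceding 5-minute room-temperature reaction used 2 nM LDHA, 0.2 mM sodium pyruvate and 0.06 mM NADH at pH 7.4.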
GLP-1R agonist = GLP-1 receptor (human) agonism; P43220; HEK293 GLP-1R CRE-luciferase, luminescence, 4-6 h; cells express a hypersensitive GLP-1R form; Potency, µM (titrated, usually from 45.6 µM), actives largely listed as activators; 0.007% of 380,000 active; AID 624172
Target sequence (P43220 whole entry, looked up): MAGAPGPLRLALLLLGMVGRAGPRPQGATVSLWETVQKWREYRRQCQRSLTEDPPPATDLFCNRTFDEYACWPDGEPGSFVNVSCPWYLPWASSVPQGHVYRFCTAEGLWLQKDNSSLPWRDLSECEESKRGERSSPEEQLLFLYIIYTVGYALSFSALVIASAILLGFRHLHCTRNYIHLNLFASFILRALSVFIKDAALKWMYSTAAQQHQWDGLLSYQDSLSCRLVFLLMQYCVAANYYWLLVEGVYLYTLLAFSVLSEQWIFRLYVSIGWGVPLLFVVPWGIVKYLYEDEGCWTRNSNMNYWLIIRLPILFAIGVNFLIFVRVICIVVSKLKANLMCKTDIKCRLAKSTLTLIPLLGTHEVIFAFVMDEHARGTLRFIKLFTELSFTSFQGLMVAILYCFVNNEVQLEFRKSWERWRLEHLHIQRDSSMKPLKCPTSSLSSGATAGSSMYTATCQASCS
GLP1R cytotox = cytotoxicity in counter-screen for GLP-1R inverse agonists | HEK293 cAMP-luciferase reporter cells, luminescence, 24 h | Potency, µM (series often up to 38.3 µM), most hits filed as inhibitors | 0.13% of 410,000 active;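 further: loss of luciferase light is scored as toxicity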
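1536-well qHTS counterscreen of the MLSMR; 200 cells/uL, 12 h pre-incubation, 23 nL cpd, 24 h at 37 deg C 5% CO2, luciferase detection reagent, 12 min RT, luminescence. Inhibition = undesired.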
p53 reactivator = mutant p53 re-activation in reporter cells. H1299 p53-A138V BP100-luciferase reporter, luminescence, 24 h. Potency, µM (highest dose often 92.2 µM), most hits filed as activators. 0.063% of 320,000 active. AID 504706; further: nearly all actives have a fitted effect of over 45% in size
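p53-null H1299 cells stably carrying temperature-sensitive p53-A138V and a BP100-luciferase reporter were pinned with compounds (4-point, 1:5 series) and held 24 hrs at 37 deg C. Luminescence was read 10 min after detection reagent.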
GLP-1R inv ag = acts as inverse agonist at human GLP-1 receptor; P43220; Potency, µM (highest dose often 38.3 µM), most hits filed as inhibitors; AID 624417; HEK293 GLP-1R CRE-luciferase, luminescence, 24 h; GLP-1R form is constitutively active; 1.6% of 410,000 active; further: nearly all actives have a fitted effect of over 55% in size
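Using stably transfected HEK293 (constitutively active GLP-1R, cAMP-luciferase reporter), compounds were incubated 24 hr and luciferase measured by luminescence.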
ClpP mod = qHTS Assay for Activators of ClpP | ATP-dependent Clp protease proteolytic subunit (Bacillus subtilis (strain 168)), P80244 | purified B. subtilis ClpP, FRET peptide cleavage, 20 min | Potency, µM (highest dose often 57.5 µM) | 1.9% of 340,000 active; active means well fitted falling curve with a large enough effect; inconclusive means small, poorly fitted or top-dose-only effect; inactive means no such curve, though single readings can be large or run the other way; further: the source files actives as falling curves though it sought activators and does not explain the sign; nearly all actives have a fitted effect of over 65% in size
Target sequence (P80244 whole entry, looked up): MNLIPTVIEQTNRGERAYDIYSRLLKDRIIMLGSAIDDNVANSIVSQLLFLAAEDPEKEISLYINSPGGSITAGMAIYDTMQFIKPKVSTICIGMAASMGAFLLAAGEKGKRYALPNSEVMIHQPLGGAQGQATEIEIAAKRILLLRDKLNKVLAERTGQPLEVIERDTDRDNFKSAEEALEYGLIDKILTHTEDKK
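Buffer: 100 mM Tris/HCl pH8, 100 mM KCl, 0.05% low protease BSA, 2.5% glycerol, 0.01% Tween-20. ClpP 10 microg/mL final; 20 min RT; delta FRET normalized to ADEP and DMSO controls.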
Hits are given with their value. This is a sample that favours compounds with a hit; in the whole collection about 2.9% have one here. Unless noted, the call rests on the fitted dose curve; in most records, active means well fitted curve in the direction sought with a large enough effect; inconclusive means small, poorly fitted or top-dose-only effect, or another doubt; inactive means no such curve, though single readings can be large; an effect the other way counts as inactive or inconclusive.

Results for N#Cc1c2c(c(NCCN3CCOCC3)n3c1nc1ccccc13)CCCC2 ?
LDHA block: inactive; GLP-1R agonist: inactive; GLP1R cytotox: inactive; p53 reactivator: inactive; GLP-1R inv ag: inactive; ClpP mod: inconclusive

How did N#Cc1ccccc1NC(=O)c1cnc(N2CCOCC2)c2ccccc12 do in these assays?
LDHA block: inactive; GLP1R cytotox: inactive; GLP-1R inv ag: inactive; ClpP mod: inactive

What do the screens show for `CCC(=O)N1CCc2cc(CNC(=O)Cc3ccc(F)cc3)ccc21`?
LDHA block: inactive; GLP1R cytotox: inactive; GLP-1R inv ag: inactive; ClpP mod: inactive

How did Cc1ccc(-n2nnnc2SCc2nc(N)c3ccccc3n2)c(C)c1 do in these assays?
LDHA block: inactive

Results for Cc1ccc(C)c(N2CCN(C(=O)C3CCCN(Cc4nc(-c5cccc(Cl)c5)oc4C)C3)CC2)c1 (centres undefined) ?
LDHA block: inactive; GLP1R cytotox: inactive; GLP-1R inv ag: inactive; ClpP mod: inactive

Results for CCc1ccc(-c2nc(CSCC(=O)NC3CC3)c(C)o2)cc1 ?
LDHA block: inactive; GLP-1R agonist: inactive; GLP1R cytotox: inactive; p53 reactivator: inactive; GLP-1R inv ag: inconclusive

Results for CCOc1cccc(CC(=O)N2CCc3c([nH]c4ccccc34)C2c2ccc(C)cc2)c1OCC (centres undefined) ?
LDHA block: inactive; GLP1R cytotox: inactive; GLP-1R inv ag: 10µM; ClpP mod: inactive

How did Cc1cn2c(=O)c(S(=O)(=O)NCCc3ccccc3)c(C)nc2s1 do in these assays?
LDHA block: inactive; GLP1R cytotox: inactive; GLP-1R inv ag: inactive; ClpP mod: 28µM

Results for O=C(Nc1ccc(F)c(F)c1)C1CCCN1S(=O)(=O)c1ccc(F)cc1 (centres undefined) ?
LDHA block: inactive; GLP-1R agonist: inactive; GLP1R cytotox: inactive; p53 reactivator: inactive; GLP-1R inv ag: inactive; ClpP mod: inactive

What do the screens show for `Cc1ccc2cc(CN(CCN(C)C)C(=O)Nc3ccc(Cl)cc3)c(=O)[nH]c2c1`?
LDHA block: inactive; GLP-1R agonist: inactive; GLP1R cytotox: inactive; p53 reactivator: inactive; GLP-1R inv ag: inactive; ClpP mod: inactive

Results for Cc1cc(C)cc(NC(=S)NC(=O)C2CC2)c1 ?
LDHA block: inactive; GLP-1R agonist: inactive; GLP1R cytotox: inconclusive; p53 reactivator: inactive; GLP-1R inv ag: 11µM; ClpP mod: inactive

Results for COc1cccc(C(=O)NCC(C)(C)SCc2ccc(F)cc2)c1 ?
LDHA block: inactive; GLP-1R agonist: inactive; GLP1R cytotox: inactive; p53 reactivator: inactive; GLP-1R inv ag: 11µM; ClpP mod: inactive

Results for CCCCCCC[C@@H](C/C=C/CCC(=O)O)OC ?
LDHA block: inactive; GLP-1R agonist: inactive; GLP1R cytotox: inactive; p53 reactivator: inactive; GLP-1R inv ag: inconclusive; ClpP mod: inactive

What do the screens show for `COc1ccc(-c2cc(NCc3ccccn3)n3ncnc3n2)cc1`?
LDHA block: inactive; GLP-1R agonist: inactive; GLP1R cytotox: inactive; p53 reactivator: inactive; GLP-1R inv ag: inactive; ClpP mod: inactive

Results for O=C(Cc1ccccc1)NCC(=O)OCC(=O)c1ccc2ccccc2c1 ?
LDHA block: inactive; ClpP mod: 28µM

How did O=C(Nc1ccccc1F)c1nc(S(=O)(=O)Cc2ccccc2F)ncc1Cl do in these assays?
LDHA block: inactive; GLP1R cytotox: inconclusive; GLP-1R inv ag: 11µM; ClpP mod: inactive

Results for O=C(OCCN1C(=O)c2cccc3c(N4CCOCC4)ccc(c23)C1=O)c1ccc(Cl)cc1Cl ?
LDHA block: inactive; GLP-1R agonist: inactive; GLP1R cytotox: inactive; p53 reactivator: inactive; GLP-1R inv ag: 1.3µM; ClpP mod: inactive

How did CCc1ccc2oc(C(=O)NCc3ccncc3)c(C)c2c1 do in these assays?
LDHA block: inactive; GLP-1R agonist: inactive; GLP1R cytotox: inactive; p53 reactivator: inconclusive; GLP-1R inv ag: inactive; ClpP mod: 28µM

What do the screens show for `O=C1C(Cl)=C(Nc2ccccc2)C(=O)c2ccccc21`?
LDHA block: inactive; GLP-1R agonist: inactive; GLP1R cytotox: inconclusive; p53 reactivator: inactive; GLP-1R inv ag: inactive; ClpP mod: inactive

How did Cc1ccc(NC(=O)c2cnc(N3CCCCC3)c3ccccc23)cc1Cl do in these assays?
LDHA block: inactive; GLP1R cytotox: inactive; GLP-1R inv ag: inconclusive; ClpP mod: 32µM

How did Cc1ccc(NC(N)=S)cc1C do in these assays?
LDHA block: inactive; GLP-1R agonist: inactive; GLP1R cytotox: inactive; p53 reactivator: inactive; GLP-1R inv ag: inactive; ClpP mod: 28µM

How did Cc1ccc(S(=O)(=O)NC(C)(C)CN2CCC(Cc3ccccc3)CC2)cc1 do in these assays?
LDHA block: inactive; GLP-1R agonist: inactive; GLP1R cytotox: inactive; p53 reactivator: inactive; GLP-1R inv ag: 2.51µM; ClpP mod: inactive

What do the screens show for `Cc1c(C)n(Cc2ccccc2)c2ccc(C(=O)NC(C)c3ccccc3)cc12` (centres undefined)?
LDHA block: inactive; GLP1R cytotox: inactive; GLP-1R inv ag: inconclusive; ClpP mod: inconclusive

How did CCn1nnc(NC(=O)COc2cc(C)ccc2C(C)C)n1 do in these assays?
LDHA block: inactive; GLP-1R agonist: inactive; GLP1R cytotox: inactive; p53 reactivator: inactive; GLP-1R inv ag: inactive; ClpP mod: inactive

How did CCc1ccc(CN2CCC(C(=O)Nc3ccc(Oc4ccccc4)nc3)CC2)o1 do in these assays?
LDHA block: inactive; GLP-1R agonist: inactive; GLP1R cytotox: inactive; p53 reactivator: inactive; GLP-1R inv ag: 8.9µM

Results for COc1ccc(C#Cc2cccc(-c3nc(C(=O)NCc4ccc(Oc5ccccc5)cc4)cc4c3[C@@H](CCO)N(S(=O)C(C)(C)C)C4)c2)cc1OC (some centres undefined) ?
LDHA block: inactive; GLP-1R agonist: inactive; GLP1R cytotox: inactive; GLP-1R inv ag: inactive; ClpP mod: inactive

Results for O=C(NCC(=O)N1CCN(c2ncccn2)CC1)c1ccccc1F ?
LDHA block: inactive; GLP-1R agonist: inactive; GLP1R cytotox: inactive; p53 reactivator: inactive; GLP-1R inv ag: inactive; ClpP mod: inactive

Results for COc1ccc(S(=O)(=O)NC(C)C)cc1C(=O)N1CCOCC1 ?
LDHA block: inactive; GLP-1R agonist: inactive; GLP1R cytotox: inactive; p53 reactivator: inactive; GLP-1R inv ag: inactive; ClpP mod: 28µM

What do the screens show for `CCN(CC)S(=O)(=O)c1cc(-c2n[nH]c(=O)c3ccccc23)ccc1C`?
LDHA block: -33
